What all share (parameters): species or system human, MV4-11 + K-562 + COLO205 + SK-N-BE2 + OVCAR-8
One experiment deals with AKT3. The following applies: read-out: apparent Kd, compound concentrations: 100 nM and 1000 nM (sheet 'Samples'), n = 1.
The test system of the next experiment is MAP2K2. The following applies: read-out: apparent Kd, n = 1.
The next experiment concerns MAP4K3. The following applies: read-out: apparent Kd, compound concentrations: 100 nM and 1000 nM (sheet 'Samples'), n = 1.
For the next experiment, the system named is MAP4K5. To be noted: read-out: apparent Kd, n = 1.
A further experiment has as its system RPS6KA1. To be noted: read-out: apparent Kd; compound concentrations: 100 nM and 1000 nM (sheet 'Samples'), CATDS: 9.1961356652332602E-3; n = 1.
The next experiment concerns STK11. The following applies: read-out: apparent Kd, n = 1.
For the next experiment, the system named is MAP4K2. The following applies: read-out: apparent Kd; compound concentrations:100 nM and 1000 nM (sheet 'Samples'); n = 1.
For the next experiment, the system named is PIM2. The following applies: read-out: apparent Kd; compound concentrations:100 nM and 1000 nM (sheet 'Samples'); n = 1.
For a further experiment, the system named is SLK. To be noted: read-out: apparent Kd, n = 1.
In a further experiment the test system is IKBKE. The following applies: read-out: apparent Kd; compound concentrations:100 nM and 1000 nM (sheet 'Samples'); n = 1.
The test system of the next experiment is NEK9. The following applies: read-out: apparent Kd; compound concentrations:100 nM and 1000 nM (sheet 'Samples'); n = 1.
A further experiment concerns AKT2. The following applies: read-out: apparent Kd, n = 1.
For a further experiment, the system named is PIK3C2A. To be noted: read-out: apparent Kd, n = 1.
Another experiment relates to TP53RK. To be noted: read-out: apparent Kd, n = 1.
A further experiment concerns CDK10. To be noted: read-out: apparent Kd; compound concentrations:100 nM and 1000 nM (sheet 'Samples'); n = 1.
Another experiment concerns PIK3C3. To be noted: read-out: apparent Kd, n = 1.
The mark [1] stands for this setting: compound concentrations:100 nM and 1000 nM (sheet 'Samples').

We go through 19 compounds from publication PMC11062922 (Nature Chemical Biology, 2023).

SMILES strings stand for the structures. Like-named read-outs stand apart in the source and are kept apart here.

`CCCc1cc(N2CCCN(C)CC2)nc2sc3c(N)ncnc3c12` [BI00604564]: the potency estimated from few doses in the experiment with AKT3 (CATDS: 0.13900414431421401) was 1920 nM. As for `COc1cc[nH]c1/C=C1\C(=O)Nc2ccc(F)c(C#CC3(O)CCNCC3)c21.Cl` [RO0282986-001], the potency estimated from few doses in the experiment on MAP2K2 (compound concentrations: 100 nM and 1000 nM (sheet 'Samples'), CATDS: 1.07586832750675E-2) was 1010 nM; in the experiment with MAP4K3 (CATDS: 9.73261825141249E-3) it was 1470 nM; in the experiment on MAP4K5 (compound concentrations: 100 nM and 1000 nM (sheet 'Samples'), CATDS: 8.9413368005166593E-3), 2190 nM; with RPS6KA1, 1900 nM; in the experiment on STK11 (compound concentrations: 100 nM and 1000 nM (sheet 'Samples'), CATDS: 1.0901325293505499E-2), 966 nM. As for `O=C(O)C(F)(F)F.O=c1[nH]ccc2nc(N[C@@H]3CCNC3)nc(Nc3cc(Cl)cc(Cl)c3)c12` [GSK2188764A], the potency estimated from few doses with MAP4K2 is 70.1 nM; with PIM2 it was 2030 nM; in the experiment with SLK (setting [1]), 826 nM. As to `CC(C)Oc1ccc2c(-c3ccnc(Nc4ccc(N5CCN(C)CC5)cc4)n3)cnn2n1` [GW696155X], the potency estimated from few doses with IKBKE is 343 nM; in the experiment with NEK9, 26 nM. Consider `CNCC#Cc1c(F)ccc2c1/C(=C/c1[nH]ccc1OC)C(=O)N2.Cl` [RO0281601-001], for which the potency estimated from few doses in the experiment on STK11 (compound concentrations: 100 nM and 1000 nM (sheet 'Samples'), CATDS: 2.1927929235579201E-2) is 1930 nM. `Nc1nc(-c2ccc3c(N)n[nH]c3c2)cc(N2CCCC(NC(=O)c3ccccc3)C2)n1` (centres unmarked) [GSK2286775B]: the potency estimated from few doses is 1370 nM with AKT2 (setting [1]); 298 nM with IKBKE; 1560 nM in the experiment with MAP2K2 (setting [1]); 1910 nM in the experiment with PIK3C2A (setting [1]); 2230 nM with TP53RK (setting [1]). Take `Cl.Cn1c(=O)c(Cc2ccccc2F)cc2cnc(NC3CCOCC3)nc21` [RO3305377-001]: the potency estimated from few doses in the experiment on AKT3 (CATDS: 1.8504555943704901E-2) is 1380 nM. For the compound `O=C(Nc1n[nH]c2nc(-c3ccccc3O)ccc12)C1CC1` [SB-711880], the potency estimated from few doses was 1460 nM in the experiment with MAP4K2 and 1760 nM in the experiment with MAP4K5 (setting [1]). With `CN[C@H](C#Cc1c(F)ccc2c1/C(=C/c1[nH]ccc1OC)C(=O)N2)CO.Cl` [RO0283049-001], in the experiment with STK11 (compound concentrations: 100 nM and 1000 nM (sheet 'Samples'), CATDS: 2.2375085806392098E-2), the potency estimated from few doses was 1190 nM.

For `Cl.Nc1nc(-c2ccc3c(c2)C(=Cc2cc(Br)c(O)c(Br)c2)C(=O)N3)cs1` [GW407323A], in the experiment on TP53RK (compound concentrations: 100 nM and 1000 nM (sheet 'Samples'), CATDS: 2.8034660612356401E-2), the potency estimated from few doses is 1950 nM. Take `CC(C)N1CC(=O)N(C)c2cnc(Nc3cccc(S(=O)(=O)CCN4CCOCC4)c3)nc21` [BI00009348]: the potency estimated from few doses in the experiment on SLK (compound concentrations: 100 nM and 1000 nM (sheet 'Samples'), CATDS: 4.9346970439547798E-2) is 1920 nM. In the case of `CCn1c(-c2nonc2N)nc2cncc(C(=O)N3CC[C@H](N)C3)c21.Cl` [SB-772077-B], the potency estimated from few doses with PIM2 was 122 nM.

On to `Nc1nccc(-c2ccc3c(N)n[nH]c3c2)n1` [GSK1034945A], for which, in the experiment with TP53RK (setting [1]), the potency estimated from few doses is 1540 nM. For `COc1ccc(Nc2nccc(NCCNC(=O)Nc3cc(C)ccc3C)n2)cc1` [GSK1379899A], in the experiment on AKT2 (compound concentrations: 100 nM and 1000 nM (sheet 'Samples'), CATDS: 3.9720416292935899E-2), the potency estimated from few doses was 2190 nM. For `Cc1cc(NC(=O)c2cccc(NC(=O)/C=C/CN(C)C)c2)ccc1Nc1nccc(-c2cccnc2)n1` [JNK-IN-7], the potency estimated from few doses with CDK10 was 844 nM; with NEK9, 1380 nM; with PIK3C3 (setting [1]), 1570 nM. As for `COc1cc[nH]c1/C=C1\C(=O)Nc2ccc(F)c(C#C[C@@H](O)[C@@H](N)[C@@H](C)O)c21` [RO0283120-000], the values for the potency estimated from few doses in the experiment with MAP4K2 and with STK11 (setting [1]) were 1070 nM and 1010 nM, respectively. `NS(=O)(=O)c1ccc(NC=C2C(=O)Nc3ccc4ncsc4c32)cc1` [GW589933X]: the potency estimated from few doses in the experiment on MAP4K3 (CATDS: 1.6349767602700901E-2) was 2070 nM. Regarding `Cc1occc1-c1nc(N)c(OC[C@@H](N)Cc2c[nH]c3ccccc23)cc1-c1cc2c(C)n[nH]c2cn1` [GSK1660450B], the potency estimated from few doses in the experiment with MAP4K5 (setting [1]) is 50.5 nM. Take `CCC(CC)(CC)n1cnc2c(N)ncnc21` [SKF-97620]: the potency estimated from few doses in the experiment with PIK3C2A (compound concentrations: 100 nM and 1000 nM (sheet 'Samples'), CATDS: 2.66380598887557E-2) is 1430 nM; with PIK3C3 (compound concentrations: 100 nM and 1000 nM (sheet 'Samples'), CATDS: 3.20593447179814E-2), 852 nM.
